# A number with no mark means an inactive call.
# Tests used:
# Test in all cases: log2 ratio of Biotin-Ahx-Ub-VS probe labelling (fragment/DMSO); higher = less target engagement (more negative = stronger competition), active = hit call of the paper (q ≤ 0.05, log2 ratio ≤ -1)
# Conditions in all cases: compound concentration: 200 uM; treatment time: 3 h
# [1] = target: T1, OTUD6B (UniProt Q8N6M0)
# T1 sequence (whole entry): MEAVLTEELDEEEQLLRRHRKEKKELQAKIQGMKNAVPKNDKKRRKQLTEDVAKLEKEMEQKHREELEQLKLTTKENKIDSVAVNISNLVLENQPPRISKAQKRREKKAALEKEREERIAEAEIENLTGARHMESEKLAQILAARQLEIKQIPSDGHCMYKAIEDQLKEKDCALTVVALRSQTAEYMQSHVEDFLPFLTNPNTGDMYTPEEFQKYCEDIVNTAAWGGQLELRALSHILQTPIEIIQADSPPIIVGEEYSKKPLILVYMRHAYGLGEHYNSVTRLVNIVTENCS
# In short: (§1)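 Each value is an average log2 ratio of fragment to vehicle, tested by unpaired t-test. The underlying Spectronaut label-free quantities were global-median-normalised, and only proteins with ≥2 unique peptides were included. Triplicate HEK293T lysate samples (495 µg) were exposed to fragment at 200 µM or vehicle for 3 h, then to Biotin-Ahx-Ub-VS at 0.5 µM final for 1 h, before NeutrAvidin enrichment of labelled DUBs, LysC and trypsin digestion, and diaPASEF LC-MS/MS.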
# [2] = target: T2, OTUD7B (UniProt Q6GQQ9)
# T2 sequence (whole entry): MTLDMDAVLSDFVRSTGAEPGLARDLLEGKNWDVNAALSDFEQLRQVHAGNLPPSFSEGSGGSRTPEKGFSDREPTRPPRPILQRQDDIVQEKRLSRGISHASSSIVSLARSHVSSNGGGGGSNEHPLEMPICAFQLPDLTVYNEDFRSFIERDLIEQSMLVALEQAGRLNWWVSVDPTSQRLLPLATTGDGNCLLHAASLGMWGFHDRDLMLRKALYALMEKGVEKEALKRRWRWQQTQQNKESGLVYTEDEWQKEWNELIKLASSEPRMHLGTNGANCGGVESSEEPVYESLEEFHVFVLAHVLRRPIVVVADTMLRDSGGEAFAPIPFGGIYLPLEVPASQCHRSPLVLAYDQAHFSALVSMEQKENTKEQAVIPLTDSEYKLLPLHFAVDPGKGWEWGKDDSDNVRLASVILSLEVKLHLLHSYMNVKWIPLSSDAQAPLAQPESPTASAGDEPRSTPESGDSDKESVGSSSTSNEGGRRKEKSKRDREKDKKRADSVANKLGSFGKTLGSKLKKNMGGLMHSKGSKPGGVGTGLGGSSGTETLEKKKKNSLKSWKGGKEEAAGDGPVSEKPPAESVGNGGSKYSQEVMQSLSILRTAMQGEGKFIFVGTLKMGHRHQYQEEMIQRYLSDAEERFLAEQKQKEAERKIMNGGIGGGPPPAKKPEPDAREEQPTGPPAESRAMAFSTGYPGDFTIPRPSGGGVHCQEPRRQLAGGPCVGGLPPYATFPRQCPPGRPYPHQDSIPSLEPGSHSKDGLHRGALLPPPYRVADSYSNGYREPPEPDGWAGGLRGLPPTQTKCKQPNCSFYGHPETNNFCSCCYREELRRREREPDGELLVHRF
# In short: as §1
# [3] = target: PRPF8 (UniProt Q6P2Q9)
# In short: as §1
# [4] = target: T3, PSMD7 (UniProt P51665)
# T3 sequence (whole entry): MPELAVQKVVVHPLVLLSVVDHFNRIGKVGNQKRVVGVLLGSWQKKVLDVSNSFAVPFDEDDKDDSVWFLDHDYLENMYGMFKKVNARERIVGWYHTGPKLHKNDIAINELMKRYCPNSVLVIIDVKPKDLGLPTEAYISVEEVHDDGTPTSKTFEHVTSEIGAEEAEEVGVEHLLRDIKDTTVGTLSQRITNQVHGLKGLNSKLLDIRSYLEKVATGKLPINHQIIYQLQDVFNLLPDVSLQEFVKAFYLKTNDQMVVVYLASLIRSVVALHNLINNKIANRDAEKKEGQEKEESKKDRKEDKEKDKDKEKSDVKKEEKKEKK
# In short: as §1
# [5] = target: UCHL1 (UniProt P09936)
# In short: as §1
# [6] = target: T4, UCHL3 (UniProt P15374)
# T4 sequence (whole entry): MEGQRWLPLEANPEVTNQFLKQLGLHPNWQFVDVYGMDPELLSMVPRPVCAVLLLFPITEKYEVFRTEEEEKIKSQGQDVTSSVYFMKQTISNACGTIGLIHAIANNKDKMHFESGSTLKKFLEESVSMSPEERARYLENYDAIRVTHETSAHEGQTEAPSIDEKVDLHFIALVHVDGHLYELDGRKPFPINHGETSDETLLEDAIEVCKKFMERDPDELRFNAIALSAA
# In short: as §1
# [7] = target: T5, UCHL5 (UniProt Q9Y5K5)
# T5 sequence (whole entry): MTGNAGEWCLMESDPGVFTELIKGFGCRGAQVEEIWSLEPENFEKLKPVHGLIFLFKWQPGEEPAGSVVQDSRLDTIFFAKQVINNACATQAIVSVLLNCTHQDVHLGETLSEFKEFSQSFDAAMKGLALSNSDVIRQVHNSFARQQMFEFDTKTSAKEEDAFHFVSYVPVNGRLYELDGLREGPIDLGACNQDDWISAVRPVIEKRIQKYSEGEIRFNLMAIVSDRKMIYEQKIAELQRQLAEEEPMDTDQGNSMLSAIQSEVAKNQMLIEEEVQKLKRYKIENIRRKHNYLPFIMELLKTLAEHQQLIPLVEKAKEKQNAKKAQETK
# In short: as §1
# [8] = target: USP10 (UniProt Q14694)
# In short: as §1
# [9] = target: T6, USP15 (UniProt Q9Y4E8)
# T6 sequence (whole entry): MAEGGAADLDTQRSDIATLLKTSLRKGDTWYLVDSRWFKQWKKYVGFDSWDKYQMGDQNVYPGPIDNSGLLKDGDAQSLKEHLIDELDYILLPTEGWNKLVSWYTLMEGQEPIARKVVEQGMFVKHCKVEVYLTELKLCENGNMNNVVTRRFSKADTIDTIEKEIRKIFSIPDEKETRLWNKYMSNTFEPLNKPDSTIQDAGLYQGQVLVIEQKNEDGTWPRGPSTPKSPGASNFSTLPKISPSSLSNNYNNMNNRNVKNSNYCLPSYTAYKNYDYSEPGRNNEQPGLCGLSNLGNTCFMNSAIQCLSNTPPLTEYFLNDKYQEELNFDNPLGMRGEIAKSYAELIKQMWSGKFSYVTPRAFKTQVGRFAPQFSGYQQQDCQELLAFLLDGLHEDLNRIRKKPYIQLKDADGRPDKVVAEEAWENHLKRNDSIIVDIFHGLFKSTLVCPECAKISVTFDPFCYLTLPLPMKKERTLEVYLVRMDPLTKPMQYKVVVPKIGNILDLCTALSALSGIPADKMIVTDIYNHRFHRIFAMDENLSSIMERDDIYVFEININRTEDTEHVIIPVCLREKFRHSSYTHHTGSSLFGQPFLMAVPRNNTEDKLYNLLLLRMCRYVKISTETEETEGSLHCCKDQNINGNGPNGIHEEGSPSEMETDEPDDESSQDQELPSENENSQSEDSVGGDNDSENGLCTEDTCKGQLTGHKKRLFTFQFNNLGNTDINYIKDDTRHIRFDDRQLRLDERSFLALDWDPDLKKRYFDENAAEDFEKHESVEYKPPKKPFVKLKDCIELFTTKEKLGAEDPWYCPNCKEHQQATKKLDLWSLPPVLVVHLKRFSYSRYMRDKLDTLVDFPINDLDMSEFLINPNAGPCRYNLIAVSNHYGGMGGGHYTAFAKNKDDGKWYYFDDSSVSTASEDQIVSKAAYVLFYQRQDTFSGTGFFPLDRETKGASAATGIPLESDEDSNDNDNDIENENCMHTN
# In short: as §1
# [10] = target: USP16 (UniProt Q9Y5T5)
# In short: as §1
# UCHL1, sequence (P09936 whole entry, looked up): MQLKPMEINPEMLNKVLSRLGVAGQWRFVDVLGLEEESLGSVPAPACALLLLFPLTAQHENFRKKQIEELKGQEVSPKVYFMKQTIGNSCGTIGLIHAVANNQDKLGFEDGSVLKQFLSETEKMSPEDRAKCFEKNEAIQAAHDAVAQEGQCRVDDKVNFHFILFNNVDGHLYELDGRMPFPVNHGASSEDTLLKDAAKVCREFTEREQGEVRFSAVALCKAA
# USP10, sequence (Q14694 whole entry): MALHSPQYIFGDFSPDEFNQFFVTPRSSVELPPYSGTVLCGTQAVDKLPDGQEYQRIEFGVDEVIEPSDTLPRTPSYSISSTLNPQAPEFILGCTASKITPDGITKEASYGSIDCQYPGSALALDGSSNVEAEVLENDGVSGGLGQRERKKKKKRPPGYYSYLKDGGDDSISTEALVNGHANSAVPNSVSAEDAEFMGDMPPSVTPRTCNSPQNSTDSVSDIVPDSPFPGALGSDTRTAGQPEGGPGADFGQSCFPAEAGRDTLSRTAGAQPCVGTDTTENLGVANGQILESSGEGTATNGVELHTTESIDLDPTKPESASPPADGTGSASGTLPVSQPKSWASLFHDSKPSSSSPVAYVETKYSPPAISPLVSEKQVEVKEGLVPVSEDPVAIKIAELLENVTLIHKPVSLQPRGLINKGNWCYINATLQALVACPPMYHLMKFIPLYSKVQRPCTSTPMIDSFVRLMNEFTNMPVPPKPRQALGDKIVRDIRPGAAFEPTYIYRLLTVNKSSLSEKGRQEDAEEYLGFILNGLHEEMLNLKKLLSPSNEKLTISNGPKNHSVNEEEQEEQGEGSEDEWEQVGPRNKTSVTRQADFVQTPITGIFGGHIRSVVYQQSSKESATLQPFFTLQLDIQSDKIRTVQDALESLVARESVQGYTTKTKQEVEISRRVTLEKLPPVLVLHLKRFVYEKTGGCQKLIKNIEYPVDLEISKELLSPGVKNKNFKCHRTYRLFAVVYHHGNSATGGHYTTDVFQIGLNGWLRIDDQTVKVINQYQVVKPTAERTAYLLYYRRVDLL
# USP16, sequence (Q9Y5T5 whole entry, looked up): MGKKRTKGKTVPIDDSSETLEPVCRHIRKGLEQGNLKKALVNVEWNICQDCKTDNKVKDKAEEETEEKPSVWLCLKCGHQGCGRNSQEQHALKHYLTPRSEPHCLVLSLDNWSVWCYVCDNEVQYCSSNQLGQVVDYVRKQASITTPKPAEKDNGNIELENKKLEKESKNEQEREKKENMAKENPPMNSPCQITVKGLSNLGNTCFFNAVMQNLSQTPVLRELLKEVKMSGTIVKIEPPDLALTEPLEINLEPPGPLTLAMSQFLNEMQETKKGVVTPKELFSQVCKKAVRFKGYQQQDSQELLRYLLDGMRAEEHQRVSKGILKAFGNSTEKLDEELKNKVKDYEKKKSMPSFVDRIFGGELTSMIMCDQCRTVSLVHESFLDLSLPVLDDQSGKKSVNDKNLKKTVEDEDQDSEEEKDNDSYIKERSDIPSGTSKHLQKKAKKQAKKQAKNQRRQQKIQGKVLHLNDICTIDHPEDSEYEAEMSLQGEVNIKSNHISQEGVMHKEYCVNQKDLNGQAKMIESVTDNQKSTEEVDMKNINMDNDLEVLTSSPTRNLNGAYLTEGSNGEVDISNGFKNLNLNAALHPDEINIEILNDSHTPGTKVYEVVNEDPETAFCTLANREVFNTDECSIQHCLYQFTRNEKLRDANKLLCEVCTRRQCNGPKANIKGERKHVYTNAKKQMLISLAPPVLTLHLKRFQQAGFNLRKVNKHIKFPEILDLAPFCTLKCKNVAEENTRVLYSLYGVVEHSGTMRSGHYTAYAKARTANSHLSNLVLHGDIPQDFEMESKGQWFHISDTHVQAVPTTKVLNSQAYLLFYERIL
smiles,measurement,setting,value
N#Cc1ccc(Cl)cc1NC(=O)CCl,log2 ratio of Biotin-Ahx-Ub-VS probe labelling,[1],-0.0498
same,log2 ratio of Biotin-Ahx-Ub-VS probe labelling,[2],-1.73 (active)
same,log2 ratio of Biotin-Ahx-Ub-VS probe labelling,[3],0.00848
same,log2 ratio of Biotin-Ahx-Ub-VS probe labelling,[4],-0.0625
same,log2 ratio of Biotin-Ahx-Ub-VS probe labelling,[5],-1.01 (active)
same,log2 ratio of Biotin-Ahx-Ub-VS probe labelling,[6],0.385
same,log2 ratio of Biotin-Ahx-Ub-VS probe labelling,[7],0.0193
same,log2 ratio of Biotin-Ahx-Ub-VS probe labelling,[8],-0.153
same,log2 ratio of Biotin-Ahx-Ub-VS probe labelling,[9],-0.0346
same,log2 ratio of Biotin-Ahx-Ub-VS probe labelling,[10],-0.655
